Bioassay records from PubChem.
NS1 inh: inhibitors of influenza NS1 protein function | AID 2326 | Potency, µM (titrated, usually from 46.1 µM) | actives 0.4% (n = 270,000); calls by dose curve; also: actives are rising curves; nearly all actives have a fitted effect of over 50% in size
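OD600 was taken as the measure of yeast growth restored by compound in an NS1-expressing S. cerevisiae strain. Cells had been washed out of glucose medium and diluted 1:100 into galactose -URA medium, pH 6.0.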
HCV inhibitor: blocks hepatitis C virus; Huh7.5.1 HCVcc-Cre infection, luciferase reporter, 44 h; Potency, µM (doses to about 41.8 µM), most hits filed as inhibitors; AID 651820; actives 3.4% (n = 340,000)
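Reporter virus HCVcc-Cre (~0.5 moi) infects cells exposed to compound; seeding density 1,000 cells/well with 4 h settling beforehand. Luminescence, 15 sec read, taken 44 h post-infection following a 15 min RT substrate incubation.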
Pf growth 48h: P. falciparum growth inhibition at 48 hours (one generation) | P. falciparum luciferase growth in erythrocytes, 48 h | Potency, µM (titrated, usually from 28.7 µM), hits mostly inhibitors | actives 5.9% (n = 310,000)
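Luciferase-expressing parasites in RBCs, 2% Hct / 0.1% parasitemia final; RPMI 1640 + 0.5% Albumax; 37 C, 5% CO2, one generation; luminescence read-out, lower signal = inhibition.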
Vaccinia Venus: vaccinia inhibition (Venus reporter). Vaccinia virus Venus reporter expression, fluorescence. Potency, µM (series often up to 36.5 µM), actives largely listed as inhibitors. actives 0.46% (n = 330,000). AID 720580; calls by dose curve; tested in A549 cells; also: nearly all actives have a fitted effect of over 30% in size
Pf growth 96h: P. falciparum growth inhibition at 96 hour, primary screen for plastid delayed-death inhibitors; P. falciparum luciferase reporter growth, 96 h; Potency, µM (series often up to 28.7 µM), actives largely listed as inhibitors; actives 6.9% (n = 320,000); AID 504834
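Two-generation exposure (96 h) targets delayed-death phenotype. Reporter parasites carrying integrated firefly luciferase, in red cells at 2% hematocrit and 0.05% parasitemia final, kept at 37 C, 5% CO2; luminescence loss indicates inhibition.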
Vaccinia mCherry: inhibitors of vaccinia virus infection (mCherry reporter signal); Vaccinia virus mCherry reporter infection, fluorescence; actives 0.63% (n = 310,000); Potency, µM (series often up to 36.5 µM), most hits filed as inhibitors; calls by dose curve; tested in A549 cells; also: nearly all actives have a fitted effect of over 35% in size
Large screens that a line does not name were inactive. Most compounds without a hit are left out; they make up all but 11% or so of the library. Unless noted, calls follow the shape of the dose curve; as a rule, active = well fitted inhibition curve with a large enough effect; inconclusive = small, poorly fitted or top-dose-only effect, or another doubt; inactive = no such curve, though single readings can be large or run the other way.

Cc1ccccc1Nc1ncnc2c1cnn2-c1ccccc1	HCV inhibitor 11µM
Cc1ccc(OCCNC(=O)c2cc(C(=O)NCCOc3ccc(C)cc3)cc([N+](=O)[O-])c2)cc1	NS1 inh inconclusive, HCV inhibitor inconclusive, Pf growth 48h 12µM, Pf growth 96h 1.2µM
O=C(CCC1CCN(Cc2ccc(Cl)cc2)CC1)NC1CC1	Pf growth 96h 1.04µM
COc1cc(/C=C2/NC(=O)N(Cc3ccccc3F)C2=O)cc(OC)c1O	Vaccinia mCherry 5µM (no result: NS1 inh)
COc1ccc(C(=O)Nc2cnn(Cc3ccc(Cl)cc3)c2)cc1OC	Vaccinia Venus inconclusive, Pf growth 96h inconclusive, Vaccinia mCherry inconclusive
COc1ccc(-n2c(Cc3ccccc3)nnc2SCC(=O)N2CCCc3ccccc32)cc1	HCV inhibitor inconclusive, Pf growth 48h 12µM, Pf growth 96h inconclusive
CCOC(=O)N1CCN(C(=O)CSc2nnc(-c3cccc(Cl)c3)o2)CC1	NS1 inh inconclusive, Vaccinia Venus inconclusive, Vaccinia mCherry 5.62µM
Cc1ccsc1C(=O)NNC(=O)Nc1ccc(Cl)c(Cl)c1	none
CC(NC(=O)c1ccccc1)C(=O)N/N=C/c1ccco1 (stereo not given)	none
Cc1ccc(C2C(C#N)=C(N)Oc3cc(N)ccc32)cc1 (stereo not given)	none (no result: Vaccinia Venus, Vaccinia mCherry)
COc1ccccc1N1CCN(CC(O)COc2ccc(C)c(C)c2)CC1 (stereo not given)	Vaccinia mCherry inconclusive
Cc1ccccc1O	none (no result: NS1 inh, Pf growth 48h, Pf growth 96h)
CN(C)/N=C/c1c(O)ccc2ccccc12	HCV inhibitor 10µM (no result: Pf growth 48h, Vaccinia mCherry)
COc1cccc(OCC(=O)NNC(=O)CCc2ccccc2)c1	none (no result: NS1 inh)
CCOC(=O)CCCSc1nc(-c2ccc3c(c2)OCO3)cc(C(F)(F)F)c1C#N	none
CCC(C)c1ccc(OCCn2ccnc2)cc1 (stereo not given)	Pf growth 48h inconclusive
O=C(Cn1ccc2ccccc2c1=O)NCCC(=O)N1CCN(c2cccc(Cl)c2)CC1	Pf growth 96h 7.4µM (no result: Pf growth 48h, Vaccinia Venus, Vaccinia mCherry)
COc1ccccc1NS(=O)(=O)c1ccc2[nH]c(=O)[nH]c2c1	Pf growth 96h inconclusive
Cn1c(=O)[nH]c(=O)c2c1nc(N1CCN(Cc3ccccc3)CC1)n2CCCc1ccccc1	Pf growth 48h 5.2µM (no result: Pf growth 96h)
Cc1c(Cl)cccc1NC(=S)NCc1ccc(Cl)cc1	none (no result: NS1 inh, Pf growth 48h, Pf growth 96h)
Cc1cc(C(=O)N2CCC(Cc3ccccc3)CC2)no1	Pf growth 96h 15µM (no result: Vaccinia Venus, Vaccinia mCherry)
COc1ccc(C(=O)NCCCCCC(=O)N/N=C/c2ccco2)cc1OC	none
Cc1ccc2c(c1)C(c1ccncc1)=NNC(c1cccnc1)=N2	Pf growth 96h inconclusive
O=C(Cn1nnc2ccccc21)OCC(=O)c1ccccc1	Pf growth 96h 4.1µM
CCN1CCN(c2nc3c(c(=O)[nH]c(=O)n3C)n2CCCc2ccccc2)CC1	none
CCN1C(=O)[C@H]2[C@@H](c3ccc(-c4ccccc4)cc3)N3CCCC[C@@]3(C(=O)OC)[C@H]2C1=O	Pf growth 48h 10µM, Vaccinia Venus inconclusive, Pf growth 96h inconclusive (no result: NS1 inh)
Cc1cccc2sc(NC(=O)c3ccc(OCC4CCCO4)cc3)nc12 (stereo not given)	HCV inhibitor inconclusive, Pf growth 48h inconclusive
Cc1ccc(-c2[nH]ncc2/C=N/n2c(COc3ccccc3)nc3ccccc3c2=O)cc1	HCV inhibitor 11µM, Pf growth 48h 12µM, Vaccinia Venus inconclusive, Pf growth 96h 10µM
Cc1ccc(NC(=O)C2CC(=O)N(Cc3ccccc3)C2)cc1S(=O)(=O)N1CCCCCC1 (stereo not given)	HCV inhibitor 8.91µM, Pf growth 48h inconclusive, Vaccinia Venus inconclusive, Pf growth 96h 11.7µM, Vaccinia mCherry inconclusive
Cc1cc2c(n1-c1ccc(Br)cc1)CC(C)(C)CC2=O	none (no result: Pf growth 48h, Vaccinia Venus, Vaccinia mCherry)
COc1ccc(OCCN2CCN(C(=O)c3ccc(OC)cc3)CC2)cc1	HCV inhibitor 10µM
Cc1cc(O)c2ccccc2c1O	Pf growth 96h 8.49µM (no result: NS1 inh, HCV inhibitor, Vaccinia Venus, Vaccinia mCherry)
O=C(O)c1ccccc1NC(=O)C(c1ccccc1)c1ccccc1	none (no result: NS1 inh, Pf growth 48h, Pf growth 96h)
O=[N+]([O-])c1ccc(/C=N/Nc2nc(N3CCOCC3)nc(N3CCOCC3)n2)cc1	none (no result: HCV inhibitor, Vaccinia Venus, Vaccinia mCherry)
COc1ccc2nc(NC(=O)C3CCCN(S(=O)(=O)c4c(C)noc4C)C3)sc2c1 (stereo not given)	HCV inhibitor inconclusive, Pf growth 48h inconclusive
CCCc1cc(C(=O)Nc2cccnc2Cl)no1	Vaccinia Venus inconclusive, Pf growth 96h 12µM (no result: Pf growth 48h)
CCOc1ccc(N2Cc3ccccc3C2)cc1	Pf growth 48h inconclusive, Pf growth 96h 7.4µM
Cc1nnc2sc(SCc3ccc(Cl)cc3)nn2c1=O	Pf growth 48h inconclusive, Pf growth 96h 1µM
CCc1c(O)nc(N2CCN(Cc3ccccc3)CC2)[nH]c1=O	none (no result: Vaccinia Venus, Pf growth 96h, Vaccinia mCherry)
O=C1C(c2ccc(F)cc2)N(CCc2ccc(Cl)cc2)C(=O)CN1C1CCCCC1 (stereo not given)	none (no result: NS1 inh, HCV inhibitor, Pf growth 48h, Pf growth 96h)
CC(C)[C@H](NC(=O)OCc1ccccc1)C(=O)NC(C=O)Cc1ccccc1 (stereo not given in full)	Pf growth 48h 1.31µM, Pf growth 96h 3.7µM (no result: NS1 inh)
COC(=O)c1c(-c2ccc(C)cc2)csc1NC(=S)NC(=O)c1ccc(F)cc1	Pf growth 48h inconclusive, Pf growth 96h 8.28µM
Cc1cccc(NC(=O)CSc2nc3ccccc3o2)c1	none
O=C(CSc1ccc2c(c1)OCCO2)N1CCN(c2ccccc2O)CC1	HCV inhibitor inconclusive, Pf growth 48h inconclusive, Pf growth 96h 7.38µM (no result: NS1 inh)
